In PubChem BioAssay (NCATS):
Where “and” joins values, the source holds several entries; their conditions need not be identical. Identical values can stand only once. Records with an inconclusive call do not appear. A number with no mark means an inactive call. Calls of active or inactive are those of the source. Calls follow the shape of the dose curve; as a rule, active = well fitted cell-killing curve with a large enough effect; inconclusive = small, poorly fitted or top-dose-only effect, or effect the other way; inactive = no such curve, though single readings can be large or run the other way.

experiment: Viability qHTS for spleen associated tyrosine kinase inhibitor (SYKi) naive MV4-11 cells (AID 1963823); settings: MV4-11 AML viability, CellTiter-Glo luminescence, 72 h; series mostly up to 45 µM; viability (% of control): at the top concentration; also: nearly all actives have a fitted effect of over 40% in size
Method in brief: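 Seeding of 500 SYKi-naive MV4-11 cells per well onto pre-dispensed compounds preceded a 72 hr incubation at 37 C. Luminescent CellTiter-Glo signal, read after 10 min at room temperature, reflected viable cells.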
Potency is read from the fitted curve at half-maximal effect.

| SMILES | viability (% of control) | Potency |
| --- | --- | --- |
| CCN1CCN(c2cc(-c3ccc(F)cc3)c3c(n2)CCCCCC3)CC1 | 88% |  |
| NC[C@@](O)(c1ccc(Cl)cc1)c1ccc(-c2cn[nH]c2)cc1 |  | 2.06 µM (active) and 3.32 µM (active) |
| O=c1c(-c2ccc(O)cc2)coc2c([C@@H]3O[C@H](CO)[C@@H](O)[C@H](O)[C@H]3O)c(O)ccc12 | 102% |  |
| CC(C)(O)CC[C@@H](O)[C@](C)(O)[C@H]1CC[C@@]2(O)C3=CC(=O)[C@@H]4C[C@@H](O)[C@@H](O)C[C@]4(C)[C@H]3CC[C@]12C | 89% |  |
| Cc1cccc(C)c1NC(=O)c1ccccc1C(=O)O | 88.8% |  |
| COc1ccccc1C(=O)Nc1cc2c(cc1N1CCCCC1)n(C)c(=O)n2C |  | 14.8 µM (active) |
| CN1CCN(c2ccc3nc(-c4cc(C(C)(C)C)c(OCCCC(=O)NCCCN=[N+]=[N-])c(C(C)(C)C)c4)[nH]c3c2)CC1 |  | 5.25 µM (active) |
| CC(=O)NC(CS)C(=O)O (configuration not stated) | 90.1% |  |
| C[C@]12CCC(=O)C=C1CC[C@@H]1[C@@H]2C(=O)C[C@@]2(C)[C@H]1CC[C@]2(O)C(=O)CO | 102% |  |
| CN1C(C)(C)CCCC1(C)C | 78.5% |  |
| N#Cc1ccc(COC[C@H]2O[C@@H](n3c(NCc4ccc(Cl)c(Cl)c4)nc4c(N)ncnc43)[C@H](O)[C@@H]2O)cc1 |  | 4.68 µM (active) |
| CC(=O)Nc1ccc(OC(=O)c2ccccc2OC(C)=O)cc1 | 71.6% |  |
| O=C(O)CCC(=O)Nc1ccc(S(=O)(=O)Nc2nccs2)cc1 | 80.3% |  |
| COc1ccccc1OCC(O)CO (configuration not stated) | 91% |  |
| O=C(CCc1ccc(O)cc1)c1c(O)cc(O)cc1O[C@@H]1O[C@H](CO)[C@@H](O)[C@H](O)[C@H]1O | 101% |  |
| CN(C)c1cc(NC(=O)CNC(C)(C)C)c(O)c2c1C[C@H]1C[C@H]3[C@H](N(C)C)C(=O)C(C(N)=O)=C(O)[C@]3(O)C(=O)C1=C2O | 76.1% |  |
| CC(C)N(CCCNC(=O)Nc1ccc(C(C)(C)C)cc1)C[C@H]1O[C@@H](n2cc(Br)c3c(N)ncnc32)[C@H](O)[C@@H]1O |  | 4.68 µM (active) |
| c1ccc(CN(CC2=NCCN2)c2ccccc2)cc1 |  | inactive |
| CC1(C)OC2=C(C(=O)c3ccccc3C2=O)[C@H](NCc2ccccc2)[C@@H]1O |  | 2.63 µM (active) |

| SMILES | viability (% of control) | Potency |
| --- | --- | --- |
| NCC1CCN(c2nccc(-c3ccc4ccccc4c3)n2)CC1 |  | 1.16 µM (active) |
| Brc1c(NC2=NCCN2)ccc2nccnc12 | 78.4% |  |
| Cc1oc(=O)oc1COC(=O)[C@@H]1N2C(=O)[C@@H](NC(=O)[C@H](N)c3ccccc3)[C@H]2SC1(C)C | 72.2% |  |
| CCc1cc(C(N)=O)ccc1-n1nc(C(C)C)c2c(-n3cnc(-c4cnn(C)c4)c3)ccnc21 |  | 0.372 µM (active) |
| Cc1ccc2cc(-c3c(C)ccc(C(=O)c4c(-c5ccccc5)n(C)n(-c5ccccc5)c4=O)c3N)ccc2n1 |  | 4.61 µM (active) |
| CCN(CC)CC(=O)OCC(=O)[C@@]1(O)CC[C@H]2[C@@H]3CCC4=CC(=O)CC[C@]4(C)[C@H]3[C@@H](O)C[C@@]21C | 100% |  |
| COc1cc([C@@H]2c3cc4c(cc3[C@@H](O[C@@H]3O[C@@H]5CO[C@@H](c6cccs6)O[C@H]5[C@H](O)[C@H]3O)[C@H]3COC(=O)[C@H]23)OCO4)cc(OC)c1O |  | 0.0742 µM (active) |
| O=C1Nc2nc(-c3c(O)cccc3OCC3CC3)cc([C@@H]3CCCNC3)c2CO1 |  | 2.91 µM (active) |
| COc1ccc(-c2cc(C(O)C3CCCCN3)c3ccccc3n2)cc1 (configuration not stated) |  | 0.525 µM (active) |
| Cc1[nH]c2ccc(F)cc2c1-c1nc2c3cccnc3c3ncccc3c2[nH]1 |  | 0.231 µM (active) |
| COCCOc1cnc2ccn([C@H](C)c3nnc4c(F)cc(-c5cnn(C)c5)cn34)c(=O)c2c1 | 72.8% |  |
| CCCCNc1ncc2c(-c3ccc(F)cc3)nn(CC3CCC(N)CC3)c2n1 (configuration not stated) |  | 0.008 µM (active) |
| CNCc1ccc(-c2cc(-c3nc(-c4ccc(S(=O)(=O)C(C)C)cc4)cnc3N)on2)cc1 |  | 0.259 µM (active) |
| CCCCOC(=O)CC(CC(=O)OCCCC)(OC(C)=O)C(=O)OCCCC | 60.4% |  |
| CCN(CC)CCc1nc(-c2ccccc2)no1 | 82% |  |
| C=C1C[C@H]2C=Nc3cc(OCCCOc4cc5c(cc4OC)C(=O)N4CC(=C)C[C@H]4C=N5)c(OC)cc3C(=O)N2C1 | 4.71% |  |
| C(=C\c1ccccc1)/CN1CCN(C(c2ccccc2)c2ccccc2)CC1 | 84.9% |  |
| CNC(=O)c1cccc2cc(Oc3ccnc4cc(OCC5(N)CC5)c(OC)cc34)ccc12 |  | 13 µM (active) |
